Screens as filed in PubChem BioAssay.
Hits are enriched below; roughly 2.7% of the tested compounds scored in any of these assays.
LDHA inh = LDHA (human) enzyme inhibition. P00338. purified LDHA, NADH/diaphorase-resazurin fluorescence; active compounds read low. activity change, % (values are at about 110 or 230 µM). 480,000 compounds, 0.15% hits; in the data active = activity change below about -30%; inconclusive = mostly about -25% to -30%
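Human LDH5 (2 nM) was incubated with 0.06 mM NADH and 0.2 mM pyruvate for 5 min at room temperature in Tris pH 7.4. Remaining NADH was coupled through diaphorase/resazurin, and resorufin fluorescence was read at 0 and 20 min.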
Nrf2 ARE act = activates Nrf2 signaling; AREc32 ARE-luciferase reporter (MCF7-derived line), luminescence, 24 h; AID 624171; Potency, µM (series often up to 46.1 µM), hits mostly activators; 410,000 compounds, 0.31% hits; note: nearly all actives have a fitted effect of over 65% in size
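AREc32 cells carrying an ARE-driven firefly luciferase, 1000 cells/well in OPTI-MEM with 5% FBS, dosed after overnight attachment and incubated 24 hr at 37 deg C. Steady-Glo luminescence read after 30 min at RT.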
A549 tox-1 = kills or reduces viability of A549 cells in Nrf2 counter-screen. A549 ARE-Fluc cells, CellTiter-Fluor viability, 18-24 h. Potency, µM (highest dose often 46 µM), usual class: inhibitors. 390,000 compounds, 0.16% hits
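A549 ARE_Fluc cells in 5% FBS OPTI-MEM were exposed to compounds in concentration-response for 18-24 h at 37 deg C. Viability was read by CellTiter-Fluor fluorescence (Ex 405/Em 525) after 30 min, before the luciferase read.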
Nrf2 block = inhibitors of Nrf2 signaling. A549 ARE-Fluc reporter, luciferase luminescence, 18-24 h. Potency, µM (titrated, usually from 46 µM), most hits filed as inhibitors. 360,000 compounds, 2.1% hits. AID 504444; note: nearly all actives have a fitted effect of over 60% in size
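Concentration-response testing used A549 ARE_Fluc cells at 5000 cells/well. Following an 18-24 h compound incubation, viability was read by fluorescence (Ex 405/Em 525) and luciferase output by luminescence.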
12-LOX inh = blocks human arachidonate 12S-lipoxygenase | P18054 | purified 12hLO, xylenol orange hydroperoxide absorbance | Potency, µM (highest dose often 108 µM), usual class: inhibitors | 580,000 compounds, 1.1% hits | AID 1671190
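Purified human 12hLO (150 nM final) in 25 mM Hepes, 0.01% Triton X-100, pH 7.0 was preincubated 15 min at room temperature with compound. Then 40 uM arachidonic acid was added, 30 min. Hydroperoxide was read by Fe-XO absorbance ratio 573/405 nm.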
ERG Ets-DNA blk = blocks human ERG Ets domain binding to DNA; P11308; fluorescence polarization, His-ERG Ets domain / labelled DNA; Potency, µM (highest dose often 76.9 µM), actives largely listed as inhibitors; 370,000 compounds, 0.028% hits; AID 624246; active = well fitted inhibition curve with a large enough effect in the polarisation, with a control signal flat; inconclusive = small, poorly fitted or top-dose-only effect, or effect the other way, or a change in a side signal; inactive = no such curve, though single readings can be large or run the other way; the % refers to the polarisation;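 note: polarization taken with two DNA probes labelled with fluorescein and Texas red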
Target sequence (P11308 whole entry, looked up, the tested form may be a part): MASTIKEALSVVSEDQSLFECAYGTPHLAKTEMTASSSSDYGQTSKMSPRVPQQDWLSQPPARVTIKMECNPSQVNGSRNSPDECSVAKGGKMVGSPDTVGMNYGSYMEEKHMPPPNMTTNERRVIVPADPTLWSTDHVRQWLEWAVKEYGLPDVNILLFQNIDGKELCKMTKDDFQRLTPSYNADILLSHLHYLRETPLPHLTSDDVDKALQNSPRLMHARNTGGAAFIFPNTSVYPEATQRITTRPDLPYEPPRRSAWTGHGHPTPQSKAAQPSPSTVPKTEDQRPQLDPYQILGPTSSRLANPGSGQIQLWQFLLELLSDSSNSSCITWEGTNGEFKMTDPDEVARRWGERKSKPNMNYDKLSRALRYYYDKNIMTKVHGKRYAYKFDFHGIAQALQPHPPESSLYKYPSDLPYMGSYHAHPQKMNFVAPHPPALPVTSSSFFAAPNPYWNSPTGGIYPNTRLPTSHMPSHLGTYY
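His-tagged ERG Ets domain (1 uM in the protein solution; 300mM KCl, 50mM Tris-HCl, 1mM EDTA, 1mM DTT, pH 7.5) received compound, then a probe mix of 5 nM fluorescein-DNA and 100nM Texas-615-DNA. Fluorescence polarization was read for both dyes.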
FLuc enzyme inh = firefly luciferase inhibition, Nrf2 hit validation; purified firefly luciferase, luminescence inhibition; 1,400 compounds, 4% hits; shares compounds with Nrf2 block; Potency, µM (top dose mostly 57.5 µM), most hits filed as inhibitors; note: nearly all actives have a fitted effect of over 65% in size
A549 tox-2 = A549 cytotoxicity, Nrf2 inhibitor counterscreen. 1,400 compounds, 2% hits. A549 ARE-Fluc cells, cytotoxicity counterscreen. Potency, µM (highest dose often 46.1 µM), most hits filed as inhibitors. shares compounds with Nrf2 block;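 note: cells exposed to compounds for 18 to 24 hours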
ARE-Fluc inh = reduces Nrf2 ARE reporter signal in A549 cells. shares compounds with Nrf2 block. A549 ARE-firefly luciferase reporter, luminescence. Potency, µM (doses to about 46.1 µM), hits mostly inhibitors. 1,400 compounds, 74% hits; note: nearly all actives have a fitted effect of over 65% in size
A number is an active result; - = inactive; ? = inconclusive; . = no result shown; [ ] = dose if it differs, or a comment. Unless noted, calls come from the whole dose curve; as a rule, active = well fitted curve in the direction sought with a large enough effect; inconclusive = small, poorly fitted or top-dose-only effect, or another doubt; inactive = no such curve, though single readings can be large; an effect the other way counts as inactive or inconclusive.

SMILES | LDHA inh | Nrf2 ARE act | A549 tox-1 | Nrf2 block | 12-LOX inh | ERG Ets-DNA blk | FLuc enzyme inh | A549 tox-2 | ARE-Fluc inh
O=C(OCCOc1ccc(Cl)cc1)c1cc(S(=O)(=O)N2CCCCC2)ccc1N1CCOCC1 | - | - | - | 8.2µM | - | - | - | - | 8.2µM
Clc1ccc(/C=C/c2ccnc3ccccc23)c(Cl)c1 | . | . | . | . | . | . | ? | - | ?
COc1ccc(S(=O)(=O)NCc2cccnc2)cc1NC(=O)c1ccccc1 | - | - | - | - | - | - | . | . | .
COc1ccc(C(=O)Nc2ccc(Cl)c(S(=O)(=O)N3CCOCC3)c2)cc1 | - | - | - | 9.2µM | - | - | 21µM | - | .
COC(=O)C1=C(C)NC(=O)C1(NC(=O)c1ccco1)C(F)(F)F (configuration not stated) | - | . | . | . | - | . | . | . | .
O=C(CSc1c2c(nc3ccc(Cl)cc13)CCCC2)N1CCN(c2cccc(Cl)c2)CC1 | - | - | - | 9.2µM | - | - | - | ? | ?
Cc1ccc(C)c(S(=O)(=O)N2CCN(Cc3cccc4cccnc34)CC2)c1 | - | . | . | . | ? | . | . | . | .
CC(=NNC(=O)c1ccncc1)c1ccc2ccccc2c1O | - | - | ? | 2.6µM | - | - | - | - | 4.1µM
COc1cc(C=CC(=O)c2ccccc2)cc(OC)c1OC | - | ? | . | . | - | . | . | . | .
O=S(=O)(c1ccc2c(c1)OCCO2)N1CCC(c2nc3ccc(Cl)cc3[nH]2)CC1 | - | - | ? | 4.6µM | - | - | - | - | 10µM
COC(=O)c1c(NC(=O)CN2CCC3(O)CCCCC3C2c2ccc(F)cc2)sc(C)c1C (configuration not stated) | - | - | - | ? | - | - | . | . | .
COc1ccccc1C1(CNC(=O)c2cccc(F)c2)CCOCC1 | - | . | . | . | - | . | . | . | .
c1cc2[nH]snc2c2nc(C3CC3)nc12 | - | - | - | 7.3µM | - | - | ? | - | 13µM
CC1=C(C(=O)Nc2ccccc2)C(c2cccc(Br)c2)NC(=S)N1 (configuration not stated) | - | . | . | . | ? | . | . | . | .
Nc1ccc(Oc2ccccc2-c2ccccc2)cc1 | - | - | - | 9.2µM | ? | - | ? | - | 8.2µM
O=C(NCc1ccccc1)C1=C[C@@H](c2csc3ccccc23)C[C@@H](OCc2ccc(CO)cc2)O1 | - | - | ? | 6.5µM | - | - | - | - | 18µM
COc1ccccc1C(=O)Nc1ccc2oc(-c3ccccc3F)nc2c1 | - | . | . | . | ? | . | . | . | .
CCN(CC)S(=O)(=O)c1ccc2oc(C(=O)Nc3ccc(OC)cc3OC)c(C)c2c1 | - | - | - | 3.7µM | - | - | - | - | 15µM
CC(=O)c1ccc(OCCCC(=O)Nc2ccc(Cl)c(S(=O)(=O)N3CCOCC3)c2)cc1 | - | - | - | 5.2µM | - | - | - | - | 7.3µM
O=C(O)C1=C(C2CCCCC2)C(=O)c2ccccc21 | - | ? | - | - | - | - | . | . | .
COc1ccc(C=C2SC(=S)N(CCCN3CCOCC3)C2=O)c(OC)c1 | - | - | . | . | ? | . | . | . | .
CC(Sc1nc2ccccc2c(=O)n1C)C(=O)Nc1ccc2c(c1)OCCO2 (configuration not stated) | - | - | - | 5.2µM | - | - | - | - | ?
O=C(COc1ccc2ccc(=O)oc2c1)Nc1cccc2ccccc12 | - | . | . | . | ? | . | . | . | .
CN(Cc1ccccc1)C1=CC(=[N+]2CCCC2)CC(C)(C)C1 | - | - | - | 4.6µM | ? | - | - | ? | 18µM
CCCCOc1ccc(C(N)=O)cc1 | - | . | . | . | . | . | . | . | .
Cc1cc2sc3ccc(C#CC4(O)CCCCC4)cc3c(=O)c2cc1C | - | - | - | 0.206µM | - | - | 0.0849µM | - | 9.2µM
COc1ccccc1NS(=O)(=O)c1cc(NC(=O)CCC(=O)c2cccs2)ccc1Cl | - | - | - | 8.2µM | - | - | - | - | ?
Cc1ccc(S(=O)(=O)NCc2ccncc2)c(C)c1C | - | -[9.22 µM] | - | 1.46µM | - | - | - | - | 6.51µM
